Test results: PubChem BioAssay
Active and inactive are the calls of the source.

Experiment: optical density change of DRC41 E. coli – strain DRC41, OD650, 24 h, E. coli filamentation project, primary screen (AID 1093);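 also: MC1000 strain lacking acrAB efflux and sulA so SOS filamentation is blocked; test concentration not given here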
Conditions: E. coli DRC41 growth, higher = more signal, called active from +8 up or from −8 down
With CC(=O)NCCCC[C@@H]1NC(=O)[C@H]2C[C@@H](C(=O)NCCCCCNC(=O)CS)[C@@H](c3ccc(O)cc3)N2C1=O the z-score was 0.358 (inactive).
With CCOc1ccc(N2C(=O)CSC2c2cccc([N+](=O)[O-])c2)cc1 (configuration not stated) the z-score was 1.01 (inactive).
In the case of COc1ccc(C(=O)Nc2ccc(CN3C(=O)[C@]4(O[C@H](CC(=O)N5CCC[C@H]5CO)[C@@H]([Si](C)(C)c5ccc(OC)cc5)[C@@H]4C)c4ccccc43)cc2)cc1, the z-score was -0.481 (inactive).
In the case of C=C(CCCC)C(=O)CC[C@H](OC(=O)c1cccnc1)c1ccc(OCCO)cc1, the z-score was 0.02 (inactive).
For COC(=O)c1c(CC[C@@H](CO)NC(=O)NCCc2c[nH]c3ccccc23)oc(C(=O)Cc2ccccc2)c1C(=O)OC, the z-score was 0.528 (inactive).
In the case of COC(=O)C(CC#Cc1ccc2c(c1)[C@]1(C(=O)N2)[C@H](c2ccccc2OCCO)N2[C@H](c3ccccc3)[C@H](c3ccccc3)OC(=O)[C@H]2[C@@H]1C(=O)O)C(=O)OC, the z-score was 0.871 (inactive).
In the case of CN(C)CCCC[C@@H]1NC(=O)[C@H]2C[C@@H](C(=O)NCCCCCN)[C@@H](c3cccc(OCCO)c3)N2C1=O, the z-score was 1.04 (inactive).

Experiment: probe aLefty2 binding to arrayed compounds – biochemical, biotinylated probe, 635/667 nm fluorescence, primary screen (AID 1094);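 also: score merges spot fluorescence near 667 nm with spot signal-to-noise ratio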
Conditions: small-molecule microarray, higher = more signal
COC(=O)c1c2oc(c1C(=O)OC)C(=O)N[C@@H](C(C)C)Cn1cc(nn1)C1(CCCCC1)NC(=O)N[C@H](CO)CC2 showed a composite z-score of -0.116.
With COc1ccccc1CN1C(=O)c2ccccc2[C@@]2(Cc3ccccc3N(CCCN(C)C)C2=O)[C@@H]1c1ccc(CO)cc1 the composite z-score was -0.247.
In the case of COC(=O)[C@@]1(Cc2ccc(OC)cc2)[C@H]2c3cc(C(=O)N(C)C)n(Cc4ccc(C(F)(F)F)nc4)c3C[C@H]2CN1C(=O)c1ccccc1, the composite z-score was 0.498.
Compound CC(CO)N1C(=O)[C@@H]2C3C(=O)OCCC/C=C\[C@H]3OC23C=CCN(CCN2CCOCC2)C(=O)[C@@H]13 (some centres not stated) has a composite z-score of -0.207.
With CCOC(=O)C1=C[C@@H](C(C)C)N(S(=O)(=O)c2ccc(C)cc2)[C@H]1c1ccccc1F the composite z-score was 0.142.
Compound O=C1O[C@@H](c2ccccc2)[C@@H](c2ccccc2)N2[C@@H](c3ccccc3OCCO)[C@]3(C(=O)Nc4ccc(C#CC5(O)CCCCCC5)cc43)[C@@H](C(=O)N3CCN(c4ncccn4)CC3)[C@H]12 has a composite z-score of -0.122.
COC(=O)c1c(CC[C@@H](CO)NC(=O)N[C@@H](Cc2ccccc2)Cn2cc(-c3ccccn3)nn2)oc(C(=O)N2CCOCC2)c1C(=O)OC gave a composite z-score of -0.124.
Work on COc1ccc(C(O)C2C=CC3C(=O)N(C)C(=O)C3N2N(c2ccccc2)c2ccccc2)c2ccccc12 (configuration not stated) yielded a composite z-score of 0.242.
Work on CS(=O)(=O)CCOC(=O)C1=CC(CCCO)=CC(c2ccc(CN3CCCC3)cc2)N(Cc2cccc(OC(F)(F)F)c2)C=C1C(=O)OCCS(C)(=O)=O (configuration not stated) yielded a composite z-score of 0.336.
C=CC[C@]1(C(=O)N2CCOCC2)N=C(c2ccc(OCCCO)cc2)O[C@H]1c1ccccc1N=[N+]=[N-] showed a composite z-score of 0.405.
Compound CCCCN1CC=CC23O[C@@H]4/C=C\CCCOC(=O)C4[C@H]2C(=O)N(CCCCCO)[C@@H]3C1=O (some centres not stated) has a composite z-score of -0.188.
O=C(O)[C@@]1(CCS(=O)(=O)c2ccccc2)N=C(c2ccc(OCCCO)cc2)O[C@H]1c1ccccc1 showed a composite z-score of 0.16.
Compound COc1ccc([Si](C)(C)[C@@H]2[C@@H](CC(=O)N3Cc4ccccc4C[C@H]3CO)O[C@]3(C(=O)N(Cc4cccc(N5CCC5=O)c4)c4ccccc43)[C@H]2C)cc1 has a composite z-score of -0.0963.
O=C1OCCC=C[C@H]2OC34C=CCN(c5ccc(Cl)cc5)C(=O)[C@H]3N(CCCO)C(=O)[C@@H]4C12 (some centres not stated) showed a composite z-score of 0.0058.
In the case of CCCCCCCCCCC(O)C1C=CC2C(=O)NC(=O)C2N1Nc1ccc(Cl)cc1Cl (configuration not stated), the composite z-score was -0.0769.
C=CCC(OC(C)=O)[C@@H]1[C@@H](N(Cc2ccc(-c3ccccc3)cc2)C(=O)Cc2ccc(F)cc2)c2cc(OCCCO)ccc2N1C(=O)c1ccc2ccccc2c1 (some centres not stated) showed a composite z-score of 0.0002.
Compound COCC(=C=CC[C@H](O)c1cccc(OCCO)c1)C[C@H](O)c1cc(Cl)cc(Cl)c1O has a composite z-score of -0.143.
With Cc1ccc(/C=C/C=O)cc1 the composite z-score was -0.123.
With C=C(CCCC)/C(=C/C[C@H](OC(C)=O)c1ccc(OCCO)cc1)c1cnc2ccccc2c1 the composite z-score was -0.138.
Work on COc1cc2c(cc1O)C=[N+](Cc1cc3c(cc1Br)OCO3)CC2 yielded a composite z-score of -0.0285.
CCCCCCc1nc(-c2ccc(-c3ccc(Cl)c(Cl)c3)o2)c(C)c2c1[Si](C(C)C)(C(C)C)OC2 showed a composite z-score of -0.259.
COCCCNC(=O)[C@]1(Cc2ccccc2)N=C(c2ccc(OCCCO)cc2)O[C@@H]1c1ccccc1CN=[N+]=[N-] showed a composite z-score of 0.195.
For [N-]=[N+]=Nc1ccccc1C[C@@]1(C(=O)N2CCCCC2)N=C(c2ccc(OCCCO)cc2)O[C@@H]1c1ccccc1, the composite z-score was 0.101.
With C=CCN(Cc1ccccc1)C(=O)C(c1cccs1)N(C(=O)/C=C\C(=O)O)c1ccc(CCOCCO)cc1 (configuration not stated) the composite z-score was -0.209.
With [N-]=[N+]=NCc1ccccc1[C@H]1OC(c2ccc(OCCCO)cc2)=N[C@@]1(Cc1ccccc1)C(=O)N1CCCCC1 the composite z-score was 0.0004.
For CC(C)(C)OC(=O)CC[C@]1(C(=O)NCCN2CCOCC2)COC(c2ccc(OCCCO)cc2)=N1, the composite z-score was -0.0984.
With COC(=O)[C@@]1(Cc2ccc(OC)cc2)[C@H]2c3cc(C(=O)N4CCCC4)n(CCCNc4ncc(C(F)(F)F)cc4Cl)c3C[C@H]2CN1C(=O)c1ccccc1 the composite z-score was 0.987.
With COCCOC(=O)N1C(=O)[C@@]2(c3ccccc31)[C@H](C(N)=O)[C@H]1C(=O)O[C@H](c3ccccc3)[C@H](c3ccccc3)N1[C@@H]2c1ccc(O)cc1 the composite z-score was -0.166.
CC(=O)NCCCC[C@@H]1NC(=O)[C@H]2C[C@@H](C(=O)NCCCCCNC(=O)CS)[C@@H](c3ccc(O)cc3)N2C1=O gave a composite z-score of -0.0727.
CCOc1ccc(N2C(=O)CSC2c2cccc([N+](=O)[O-])c2)cc1 (configuration not stated) gave a composite z-score of -0.0555.
For COc1ccc(C(=O)Nc2ccc(CN3C(=O)[C@]4(O[C@H](CC(=O)N5CCC[C@H]5CO)[C@@H]([Si](C)(C)c5ccc(OC)cc5)[C@@H]4C)c4ccccc43)cc2)cc1, the composite z-score was -0.124.
For C=C(CCCC)C(=O)CC[C@H](OC(=O)c1cccnc1)c1ccc(OCCO)cc1, the composite z-score was -0.0547.
Work on COC(=O)c1c(CC[C@@H](CO)NC(=O)NCCc2c[nH]c3ccccc23)oc(C(=O)Cc2ccccc2)c1C(=O)OC yielded a composite z-score of -0.117.
In the case of COC(=O)C(CC#Cc1ccc2c(c1)[C@]1(C(=O)N2)[C@H](c2ccccc2OCCO)N2[C@H](c3ccccc3)[C@H](c3ccccc3)OC(=O)[C@H]2[C@@H]1C(=O)O)C(=O)OC, the composite z-score was 0.264.
With CN(C)CCCC[C@@H]1NC(=O)[C@H]2C[C@@H](C(=O)NCCCCCN)[C@@H](c3cccc(OCCO)c3)N2C1=O the composite z-score was 0.801.
